Experimental data: article PMC11006913
Residue numbers refer to the chain shown, from its start.

Assays:
Experiment in all cases: PBM; 200 nM protein, PBS
Conditions in all cases: dsDNA, one strand shown
[1] = biological target: T1, SIX6 (Homo sapiens, UniProt O95475 114-200, L167I)
T1 sequence: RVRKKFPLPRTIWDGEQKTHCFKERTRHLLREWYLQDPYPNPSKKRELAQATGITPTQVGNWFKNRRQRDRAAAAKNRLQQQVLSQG

[2] = biological target: T2, SIX6 (Homo sapiens, UniProt O95475 114-200, L143V)
T2 sequence: T1 sequence with L30V, I54L

[3] = biological target: T3, SIX6 (Homo sapiens, UniProt O95475 114-200, H141N)
T3 sequence: T1 sequence with H28N, I54L

[4] = biological target: T4, SIX6 (Homo sapiens, UniProt O95475 114-200, T165P)
T4 sequence: T1 sequence with T52P, I54L

[5] = biological target: T5, SIX6 (Homo sapiens, UniProt O95475 114-200, L167M)
T5 sequence: T1 sequence with I54M

[6] = biological target: T6, SIX6 (Homo sapiens, UniProt O95475 114-200, L143M)
T6 sequence: T1 sequence with L30M, I54L

[7] = biological target: T7, SIX6 (Homo sapiens, UniProt O95475 114-200, L143I)
T7 sequence: T1 sequence with L30I, I54L

[8] = biological target: T8, SIX6 (Homo sapiens, UniProt O95475 114-200, T165G)
T8 sequence: T1 sequence with T52G, I54L

[9] = biological target: T9, SIX6 (Homo sapiens, UniProt O95475 114-200, T139Q)
T9 sequence: T1 sequence with T26Q, I54L

[10] = biological target: T10, SIX6 (Homo sapiens, UniProt O95475 114-200, T165A)
T10 sequence: T1 sequence with T52A, I54L

[11] = biological target: T11, SIX6 (Homo sapiens, UniProt O95475 114-200, L167V)
T11 sequence: T1 sequence with I54V

[12] = biological target: T12, SIX6 (Homo sapiens, UniProt O95475 114-200)
T12 sequence: T1 sequence with I54L

[13] = biological target: T13, SIX6 (Homo sapiens, UniProt O95475 114-200, T165I)
T13 sequence: T1 sequence with T52I, I54L

Sequence	binding signal [1]	binding signal [2]	binding signal [3]	binding signal [4]	binding signal [5]	binding signal [6]	binding signal [7]	binding signal [8]	binding signal [9]	binding signal [10]	binding signal [11]	binding signal [12]	binding signal [13]
GTGATACA	11.4 upbm affinity estimate (log intensity, higher = more binding, comparable within an allelic series)	10.4 upbm affinity estimate (log intensity, higher = more binding, comparable within an allelic series)	11.4 upbm affinity estimate (log intensity, higher = more binding, comparable within an allelic series)	9.76 upbm affinity estimate (log intensity, higher = more binding, comparable within an allelic series)	10.8 upbm affinity estimate (log intensity, higher = more binding, comparable within an allelic series)	11.2 upbm affinity estimate (log intensity, higher = more binding, comparable within an allelic series)	10.4 upbm affinity estimate (log intensity, higher = more binding, comparable within an allelic series)	11.3 upbm affinity estimate (log intensity, higher = more binding, comparable within an allelic series)	11.3 upbm affinity estimate (log intensity, higher = more binding, comparable within an allelic series)	11.3 upbm affinity estimate (log intensity, higher = more binding, comparable within an allelic series)	11.1 upbm affinity estimate (log intensity, higher = more binding, comparable within an allelic series)	11 upbm affinity estimate (log intensity, higher = more binding, comparable within an allelic series)	11.2 upbm affinity estimate (log intensity, higher = more binding, comparable within an allelic series)
GTATCAAA	11.4 upbm affinity estimate (log intensity, higher = more binding, comparable within an allelic series)	10.5 upbm affinity estimate (log intensity, higher = more binding, comparable within an allelic series)	11.4 upbm affinity estimate (log intensity, higher = more binding, comparable within an allelic series)	9.91 upbm affinity estimate (log intensity, higher = more binding, comparable within an allelic series)	10.8 upbm affinity estimate (log intensity, higher = more binding, comparable within an allelic series)	11.2 upbm affinity estimate (log intensity, higher = more binding, comparable within an allelic series)	10.4 upbm affinity estimate (log intensity, higher = more binding, comparable within an allelic series)	11.3 upbm affinity estimate (log intensity, higher = more binding, comparable within an allelic series)	11.2 upbm affinity estimate (log intensity, higher = more binding, comparable within an allelic series)	11.4 upbm affinity estimate (log intensity, higher = more binding, comparable within an allelic series)	11.2 upbm affinity estimate (log intensity, higher = more binding, comparable within an allelic series)	11.2 upbm affinity estimate (log intensity, higher = more binding, comparable within an allelic series)	11.2 upbm affinity estimate (log intensity, higher = more binding, comparable within an allelic series)
GCAAAGCC	8.97 upbm affinity estimate (log intensity, higher = more binding, comparable within an allelic series)	8.93 upbm affinity estimate (log intensity, higher = more binding, comparable within an allelic series)	8.96 upbm affinity estimate (log intensity, higher = more binding, comparable within an allelic series)	9 upbm affinity estimate (log intensity, higher = more binding, comparable within an allelic series)	9.02 upbm affinity estimate (log intensity, higher = more binding, comparable within an allelic series)	8.9 upbm affinity estimate (log intensity, higher = more binding, comparable within an allelic series)	8.91 upbm affinity estimate (log intensity, higher = more binding, comparable within an allelic series)	8.9 upbm affinity estimate (log intensity, higher = more binding, comparable within an allelic series)	9 upbm affinity estimate (log intensity, higher = more binding, comparable within an allelic series)	8.93 upbm affinity estimate (log intensity, higher = more binding, comparable within an allelic series)	8.94 upbm affinity estimate (log intensity, higher = more binding, comparable within an allelic series)	8.98 upbm affinity estimate (log intensity, higher = more binding, comparable within an allelic series)	8.92 upbm affinity estimate (log intensity, higher = more binding, comparable within an allelic series)
TGTATCAA	11.2 upbm affinity estimate (log intensity, higher = more binding, comparable within an allelic series)	10.4 upbm affinity estimate (log intensity, higher = more binding, comparable within an allelic series)	11.2 upbm affinity estimate (log intensity, higher = more binding, comparable within an allelic series)	9.94 upbm affinity estimate (log intensity, higher = more binding, comparable within an allelic series)	10.7 upbm affinity estimate (log intensity, higher = more binding, comparable within an allelic series)	11 upbm affinity estimate (log intensity, higher = more binding, comparable within an allelic series)	10.4 upbm affinity estimate (log intensity, higher = more binding, comparable within an allelic series)	11.3 upbm affinity estimate (log intensity, higher = more binding, comparable within an allelic series)	11.2 upbm affinity estimate (log intensity, higher = more binding, comparable within an allelic series)	11.3 upbm affinity estimate (log intensity, higher = more binding, comparable within an allelic series)	11 upbm affinity estimate (log intensity, higher = more binding, comparable within an allelic series)	11.1 upbm affinity estimate (log intensity, higher = more binding, comparable within an allelic series)	11.1 upbm affinity estimate (log intensity, higher = more binding, comparable within an allelic series)
CGCCCACC	9.03 upbm affinity estimate (log intensity, higher = more binding, comparable within an allelic series)	9.02 upbm affinity estimate (log intensity, higher = more binding, comparable within an allelic series)	9.04 upbm affinity estimate (log intensity, higher = more binding, comparable within an allelic series)	9.15 upbm affinity estimate (log intensity, higher = more binding, comparable within an allelic series)	9.04 upbm affinity estimate (log intensity, higher = more binding, comparable within an allelic series)	9.02 upbm affinity estimate (log intensity, higher = more binding, comparable within an allelic series)	9.17 upbm affinity estimate (log intensity, higher = more binding, comparable within an allelic series)	9.11 upbm affinity estimate (log intensity, higher = more binding, comparable within an allelic series)	9.21 upbm affinity estimate (log intensity, higher = more binding, comparable within an allelic series)	9.07 upbm affinity estimate (log intensity, higher = more binding, comparable within an allelic series)	9.06 upbm affinity estimate (log intensity, higher = more binding, comparable within an allelic series)	9.1 upbm affinity estimate (log intensity, higher = more binding, comparable within an allelic series)	9.03 upbm affinity estimate (log intensity, higher = more binding, comparable within an allelic series)
AGGCGCCC	8.71 upbm affinity estimate (log intensity, higher = more binding, comparable within an allelic series)	8.6 upbm affinity estimate (log intensity, higher = more binding, comparable within an allelic series)	8.7 upbm affinity estimate (log intensity, higher = more binding, comparable within an allelic series)	8.77 upbm affinity estimate (log intensity, higher = more binding, comparable within an allelic series)	8.76 upbm affinity estimate (log intensity, higher = more binding, comparable within an allelic series)	8.63 upbm affinity estimate (log intensity, higher = more binding, comparable within an allelic series)	8.66 upbm affinity estimate (log intensity, higher = more binding, comparable within an allelic series)	8.66 upbm affinity estimate (log intensity, higher = more binding, comparable within an allelic series)	8.66 upbm affinity estimate (log intensity, higher = more binding, comparable within an allelic series)	8.69 upbm affinity estimate (log intensity, higher = more binding, comparable within an allelic series)	8.65 upbm affinity estimate (log intensity, higher = more binding, comparable within an allelic series)	8.6 upbm affinity estimate (log intensity, higher = more binding, comparable within an allelic series)	8.7 upbm affinity estimate (log intensity, higher = more binding, comparable within an allelic series)
